# Values joined by “and” are separate entries in the source; they are usually repeats but may differ in a detail not shown here. Identical values can stand only once. Records with an inconclusive call do not appear. Active and inactive are the calls of the source. Cut-off read from the data, not from the text of the source, unless noted: active = inhibition above about 80%; inactive = the rest.
# How the values were obtained:
# [1] = growth inhibition of DIPG glioma cells, dose response, cell-based, SU-DIPG-XIII, MIPE4.0, CellTiter-Glo, qHTS (AID 1347061; cut-off not given, nearly all actives have AC50 up to about 37 µM;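 note: cells exposed to compound for 48 hours before readout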); conditions: SU-DIPG-XIII viability, CellTiter-Glo ATP luminescence
# [2] = growth inhibition of DIPG glioma cells, dose response, cell-based, JHH-DIPG-1, MIPE4.0, CellTiter-Glo, qHTS (AID 1347062; cut-off not given, nearly all actives have AC50 up to about 27 µM); conditions: JHH-DIPG-1 viability, CellTiter-Glo ATP luminescence
# [3] = SU-DIPG-VI glioma cell viability, MIPE4.0 library, CellTiter-Glo luminescence, qHTS (AID 1347066; cut-off not given, nearly all actives have AC50 up to about 30 µM;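 note: cells exposed to compound for 48 hours before readout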); conditions: CellTiter-Glo ATP luminescence
# [4] = sensitizers of A549 cells to miR-34 induction, primary screen, imaging, A549 dox-inducible miR-34, nuclei and caspase counts (AID 1347080;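 active = compounds whose cell count with miR-34 switched on is under 0.7 times the count with it off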); conditions: A549 miR-34 inducible, Hoechst nuclei count, 48 h
# [5] = survival rescue of mitochondrial mutant cells in low glucose, primary screen, MELAS cybrids, Rieske KO mouse fibroblasts, CellTiter-Glo (AID 1508586;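 active = mean z-score across replicates of 1.96 or higher in either the MELAS or the Rieske mutant cell line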;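 note: z relative to plate mean and SD of compound and empty wells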)
# [6] = growth inhibition of DIPG glioma cells, dose response, cell-based, SU-DIPG-IV, MIPE4.0, CellTiter-Glo, qHTS (AID 1347063; cut-off not given, nearly all actives have AC50 up to about 30 µM;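 note: compound exposure lasted 48 hours before the viability readout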); conditions: SU-DIPG-IV viability, CellTiter-Glo ATP luminescence
# [7] = growth inhibition of DIPG glioma cells, dose response, cell-based, SU-DIPG-XIII, MIPE5.0, CellTiter-Glo, qHTS (AID 1347064; cut-off not given, nearly all actives have AC50 up to about 23 µM;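 note: cells exposed to compound for 48 hours before the viability read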); conditions: SU-DIPG-XIII viability, CellTiter-Glo ATP luminescence
# [8] = viability loss in pontine glioma line – cell-based, SU-DIPG-XXV, MIPE5.0, CellTiter-Glo, qHTS, dose response (AID 1347065; cut-off not given, nearly all actives have AC50 up to about 26 µM;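 note: cells exposed to compound for 48 hours before ATP readout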); conditions: CellTiter-Glo ATP luminescence
# [9] = SU-DIPG-XXV glioma cell viability, MIPE5.0 library, qHTS (AID 1347068; cut-off not given, nearly all actives have IC50 up to about 30 µM;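 note: cells exposed to compound for 48 hours before viability readout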)
# [10] = JHH-DIPG-1 glioma cell viability, MIPE5.0 library, CellTiter-Glo luminescence, qHTS (AID 1347067; cut-off not given, nearly all actives have AC50 up to about 26 µM;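 note: cells exposed to compound for 48 hours before readout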); conditions: JHH-DIPG-1 glioma viability, CellTiter-Glo ATP luminescence
# [11] = modifiers of HSF1 nuclear foci, imaging, Selleck Cancer Library (AID 1347162; in the data active = plate-normalised HSF1 focus index below about 0.46); conditions: human cells, at 10 µM; SSMD: measured here: HSF1 foci SSMD mean; cell count: measured here: cell number; plate-normalised HSF1 focus index: stronger effect = lower value
# [12] = LFS_MB_P medulloblastoma growth inhibition, cell-based, chromothripsis tumors, cisplatin or BGB combos (AID 1671449); conditions: LFS_MB_P medulloblastoma cells;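 note: cells exposed for 96 hours; 0% = vehicle DMSO and 100% = killing by high DMSO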
# [13] = HDN33 neuroblastoma growth inhibition, cell-based, chromothripsis tumors, cisplatin or BGB combos (AID 1671450); conditions: HDN33 neuroblastoma cells, stronger effect = higher value;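 note: cells exposed to compound for four days; 0% = vehicle DMSO and 100% = cell killing by high DMSO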
# [14] = ICB984 medulloblastoma cell growth inhibition, synergistic combos for chromothripsis tumors, cisplatin or BGB combos (AID 1671451; call rule not given here;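 note: cells exposed for 96 hours before readout; 0% = vehicle DMSO and 100% = killing by high DMSO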); conditions: ICB984 medulloblastoma cells, drug combinations, stronger effect = higher value
# [15] = HTB85 osteosarcoma cell growth inhibition, synergistic combos for chromothripsis tumors, BGB or cisplatin IC20 combos (AID 1671453); conditions: HTB85 osteosarcoma cells, drug combinations, stronger effect = higher value;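 note: cells exposed for 96 hours before readout; 0% = vehicle DMSO and 100% = high DMSO killing control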
# [16] = MDA-MB-436 breast carcinoma cell growth inhibition, synergistic combos for chromothripsis tumors, BGB or cisplatin combos (AID 1671458; call rule not given here;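 note: cells exposed for 96 hours; 0% = vehicle DMSO and 100% = killing by high DMSO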); conditions: MDA-MB-436 breast carcinoma growth inhibition, drug combinations, stronger effect = higher value
# [17] = growth inhibition of BT084 medulloblastoma cells, cell-based, ICGC_MB145, cisplatin and BGB IC40 combos (AID 1671461); conditions: drug combinations, stronger effect = higher value;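 note: cells exposed to drugs for 96 hours; 0% = vehicle DMSO and 100% = high DMSO full killing control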
# [18] = growth inhibition of RCMB18 medulloblastoma cells, cell-based, cisplatin and BGB IC40 combos (AID 1671462); conditions: stronger effect = higher value;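 note: cells exposed to compound for four days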
# [19] = growth inhibition of CRL1545 osteosarcoma cells, cell-based, cisplatin and BGB IC20 combos (AID 1671464); conditions: stronger effect = higher value;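 note: cells exposed to compound for 96 hours before readout; 0% = vehicle DMSO and 100% = high DMSO killing control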
# [20] = stronger effect = lower value, cell number ratio, induced over uninduced
# [21] = measured here: relative caspase fold change +Dox/-Dox
# [22] = measured here: total cells with miR-34 induction, stronger effect = lower value
# [23] = measured here: total cells without miR-34 induction
# [24] = MELAS cybrid survival, CellTiter-Glo 48 h, stronger effect = higher value
# [25] = Rieske KO mouse fibroblast survival, CellTiter-Glo 72 h
# [26] = measured here: with BGB IC20 combination, at 0.5 µM
# [27] = measured here: with cisplatin IC20 combination, at 0.5 µM
smiles,measurement,setting,value
O=c1c2ccccc2nc2n1CCc1c-2[nH]c2ccccc12,outcome,[1],inactive
same,outcome,[2],inactive
same,outcome,[3],inactive
same,fold change,[4]; [20],0.916 (inactive) and 0.956 (inactive)
same,fold change,[4]; [21],0.977 and 0.922
same,cell count,[4]; [22],6410 and 7870
same,cell count,[4]; [23],6990 and 8230
same,z-score,[5]; [24],-0.312 (inactive)
same,z-score,[5]; [25],0.166
CC(C)CN(C[C@@H](O)[C@H](Cc1ccccc1)NC(=O)O[C@H]1CCOC1)S(=O)(=O)c1ccc(N)cc1,outcome,[1],inactive
same,outcome,[2],inactive
same,outcome,[3],inactive
same,fold change,[4]; [20],0.871 (inactive)
same,fold change,[4]; [21],1.32
same,cell count,[4]; [22],8920
same,cell count,[4]; [23],10200
same,z-score,[5]; [24],-0.00484 (inactive)
same,z-score,[5]; [25],-0.0373
CCOc1ccccc1OCCNC(C)Cc1ccc(OC)c(S(N)(=O)=O)c1 (stereo not drawn),outcome,[1],inactive
same,outcome,[6],inactive
same,outcome,[3],inactive
CCC(=O)OCC(=O)[C@@]1(OC(=O)CC)[C@@H](C)C[C@H]2[C@@H]3CCC4=CC(=O)C=C[C@]4(C)[C@@]3(F)[C@@H](O)C[C@@]21C,AC50,[1],0.00935 µM (active)
same,AC50,[6],2.35 µM (active)
CN(C[C@@H]1COCCO1)S(=O)(=O)Nc1ccc2ccc3ncc(-c4cnn(C)c4)cc3c(=O)c2c1,AC50,[1],2.64 µM (active)
same,AC50,[7],2.63 µM (active)
same,AC50,[8],2.09 µM (active)
same,outcome,[3],inactive
same,IC50,[9],3.32 µM (active)
CC(O)(C#Cc1ccc2c(c1)N(c1nc(N)ncc1Cl)CC2)c1nccs1 (stereo not drawn),AC50,[1],16.6 µM (active)
same,AC50,[6],16.6 µM (active)
same,AC50,[8],13.2 µM (active)
same,outcome,[3],inactive
same,AC50,[10],18.6 µM (active)
C/C=C(/C)C(=O)O[C@H]1C(C)=C[C@]23C(=O)[C@@H](C=C(CO)[C@@H](O)[C@]12O)[C@H]1[C@@H](C[C@H]3C)C1(C)C,outcome,[1],inactive
same,AC50,[3],20.9 µM (active)
CC(C)(C)OC(=O)Nc1ccc(-c2cc(C(=O)NCCCCCCC(=O)NO)no2)cc1,AC50,[1],13.2 µM (active)
same,AC50,[6],2.64 µM (active)
same,AC50,[7],1.86 µM (active)
same,AC50,[8],2.95 µM (active)
same,AC50,[10],3.72 µM (active)
same,fold change,[4]; [20],1.08 (inactive)
same,fold change,[4]; [21],1.18
same,cell count,[4]; [22],3170
same,cell count,[4]; [23],2940
same,SSMD,[11],-0.325
same,cell count,[11],7020
same,plate-normalised HSF1 focus index,[11],0.983 (inactive)
same,inhibition,"[12]; at 0.5 µM, stronger effect = higher value",-18.3% (inactive) and -10.4% (inactive)
same,inhibition,"[12]; measured here: combination with BGB IC20, at 0.005 µM",-24.2% and -11.2%
same,inhibition,"[12]; measured here: combination with BGB IC40, at 0.005 µM",-24.3% and -8.96%
same,inhibition,"[12]; measured here: combination with BGB IC40, at 0.05 µM",-25.1% and 5.48%
same,inhibition,"[12]; measured here: combination with cisplatin, at 0.5 µM, stronger effect = higher value",-19.2% and 23.7%
same,inhibition,"[12]; measured here: combination with cisplatin, at 5 µM, stronger effect = higher value",70% and 74.7%
same,inhibition,"[13]; BGB combo, at 5 µM",75.4% and 95.4%
same,inhibition,[13]; at 0.5 µM,-11.6% (inactive) and 3.28% (inactive)
same,inhibition,"[13]; cisplatin combo, at 5 µM",84.3% and 99.1%
same,inhibition,[13]; [26],-23% and -2.22%
same,inhibition,[13]; [27],1.12% and 13.2%
same,inhibition,"[13]; single agent, at 5 µM",86.2% and 98%
same,inhibition,"[14]; BGB IC20 combo, at 0.005 µM",-9.7% and -9.21%
same,inhibition,"[14]; BGB IC40 combo, at 0.005 µM",-27.3% and -46%
same,inhibition,"[14]; BGB IC40 combo, at 0.05 µM",38.6% and 39.7%
same,inhibition,[14]; at 0.5 µM,-16.4% (inactive) and -21.9% (inactive)
same,inhibition,"[14]; cisplatin combo, at 0.05 µM",35.7% and 37.3%
same,inhibition,"[14]; cisplatin combo, at 0.5 µM",-28% and -20.5%
same,inhibition,"[14]; cisplatin combo, at 5 µM",-41.9% and -70.6%
same,inhibition,"[14]; measured here: 5 uM single agent, at 5 µM",-17.6% and -12.3%
same,inhibition,[15]; at 0.5 µM,-17.8% (inactive) and -4.69% (inactive)
same,inhibition,"[15]; measured here: with BGB IC20, at 0.5 µM",-25.7% and -17.1%
same,inhibition,"[15]; measured here: with BGB IC20, at 5 µM",49.9% and 86.7%
same,inhibition,"[15]; measured here: with cisplatin IC20, at 0.5 µM",-5.92% and 8.08%
same,inhibition,"[15]; measured here: with cisplatin IC20, at 5 µM",62.7% and 92.5%
same,inhibition,"[15]; single agent, at 5 µM",77.5% and 87.2%
same,inhibition,[16]; at 0.5 µM,-5.18% (inactive) and -14.7% (inactive)
same,inhibition,"[16]; measured here: BGB combination, at 0.5 µM",-6.05% and -29.4%
same,inhibition,"[16]; measured here: BGB combination, at 5 µM",54.7% and 62.5%
same,inhibition,"[16]; measured here: cisplatin combination, at 0.5 µM",-18.7% and -11.1%
same,inhibition,"[16]; measured here: cisplatin combination, at 5 µM",56.9% and 63%
same,inhibition,[17]; at 0.5 µM,9.8% (inactive) and 2.37% (inactive)
same,inhibition,"[17]; cisplatin combination, at 0.5 µM",8.11% and 13.2%
same,inhibition,"[17]; cisplatin combination, at 5 µM",29.8% and 83.8%
same,inhibition,"[17]; measured here: BGB IC40 combination 0.05 uM, at 0.05 µM",-31% and -31.3%
same,inhibition,"[17]; single agent, at 5 µM",33.2% and 32%
same,inhibition,[18]; at 0.5 µM,-13.3% (inactive) and 2% (inactive)
same,inhibition,"[18]; cisplatin combo, at 5 µM",55.6% and 86.3%
same,inhibition,"[18]; measured here: BGB IC40 combination, at 0.05 µM",43.9% and -7.68%
same,inhibition,"[18]; measured here: combination with cisplatin, at 0.5 µM",-24.8% and 36.6%
same,inhibition,"[18]; single agent, at 5 µM",42.9% and 30.3%
same,inhibition,[19]; at 0.5 µM,51.1% (inactive) and 53.4% (inactive)
same,inhibition,[19]; [26],34.6% and 54.1%
same,inhibition,[19]; [27],58.7% and 53.1%
same,inhibition,"[19]; single agent, at 0.05 µM",-13.9% and 7.41%
same,inhibition,"[19]; single agent, at 5 µM",94% and 95%
